Consider eight compounds from PubChem BioAssay (NCI).

Among the test systems are NCI-H23 lung; NCI-H226 lung; NCI-H322M lung; HOP-62 NSCLC; NCI-H460 lung; HOP-92 NSCLC; NCI-H522 lung; A549/ATCC NSCLC; 786-0 renal; COLO 205 colon; DU-145 prostate; K-562 leukemia; MALME-3M melanoma; MDA-MB-231 breast; RXF 393 renal; SF-268 CNS; SF-295 CNS; SF-539 CNS; UACC-257 melanoma.
Common to all, as to experiment: NCI-60 one-dose screen, 48 h (100 = growth as untreated, 0 = no growth, -100 = all killed)
Common to all, as to conditions: 10 µM unless noted

Structures are written as SMILES. This is part of a sample that, as a whole, favours compounds with a hit. Of some 83,000 tested, about 20% had one in any assay.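 48-hour exposure, single concentration, 96-well plates; percent growth endpoint where 0 means no net growth. Active: below 10.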 Values without a mark were called inactive. Calls of active or inactive are those of the source.

Take `Clc1ccc(-c2cn(-c3ccccc3)c(-c3ccccc3)n2)cc1`: the growth was 85.2% with NCI-H23 lung; 80.9% in the experiment with NCI-H226 lung; 95.9% with NCI-H322M lung; 76.9% in the experiment with HOP-62 NSCLC; 104% with NCI-H460 lung; 68.7% in the experiment with HOP-92 NSCLC. For the same compound, the growth in the experiment with NCI-H522 lung is 55.2%; in the experiment with A549/ATCC NSCLC, 71.3%; in the experiment with 786-0 renal, 81.3%; in the experiment with COLO 205 colon, 107%; in the experiment with DU-145 prostate it was 93.9%; in the experiment with K-562 leukemia it was 18.4%. For the same compound, the growth was 111% in the experiment on MALME-3M melanoma; 98.9% in the experiment with MDA-MB-231 breast; 132% with RXF 393 renal; 96.9% in the experiment on SF-268 CNS; 98.8% in the experiment with SF-295 CNS; 102% in the experiment with SF-539 CNS. Besides, in the experiment with UACC-257 melanoma, the growth was 173%.
Turning to `NS(=O)(=O)c1cnccc1-n1ccc(=O)c(S(N)(=O)=O)c1`, the growth with NCI-H23 lung was 91.4%; with NCI-H226 lung, 84.1%; in the experiment with NCI-H322M lung, 94.2%; with HOP-62 NSCLC it was 85.6%; in the experiment with NCI-H460 lung, 109%; in the experiment with HOP-92 NSCLC, 80.9%. For the same compound, the growth was 9.19% (active) in the experiment with NCI-H522 lung; 33.9% in the experiment with A549/ATCC NSCLC; 97.5% with 786-0 renal; 94.4% in the experiment with COLO 205 colon; 106% in the experiment on DU-145 prostate; 84.1% with K-562 leukemia. In addition, the growth is 50.1% with MALME-3M melanoma; 94% in the experiment on MDA-MB-231 breast; 139% in the experiment with RXF 393 renal; 101% with SF-268 CNS; 59.1% in the experiment with SF-295 CNS; 97.8% in the experiment with SF-539 CNS. For the same compound, the growth in the experiment on UACC-257 melanoma is 115%.
As for `COc1ccc(-c2cc(-c3ccc(Nc4nc(Nc5ccccc5)nc(Nc5ccc(Cl)cc5)n4)cc3)nc(N)c2C#N)cc1`, the growth with NCI-H23 lung was -6.72% (active); with NCI-H226 lung, -60.9% (active); in the experiment on NCI-H322M lung, 42.2%; with HOP-62 NSCLC it was -31.1% (active); in the experiment on NCI-H460 lung it was 24.6%; with HOP-92 NSCLC it was -67.6% (active). Also, the growth with NCI-H522 lung is -3.64% (active); in the experiment with A549/ATCC NSCLC, 38.2%; with 786-0 renal, -81% (active); in the experiment on COLO 205 colon, 12.5%; with DU-145 prostate it was 33%; with K-562 leukemia it was 4.07% (active). The growth with MALME-3M melanoma was -76.6% (active); with MDA-MB-231 breast it was -27.4% (active); in the experiment on RXF 393 renal, -12.1% (active); in the experiment on SF-268 CNS, -26.4% (active); in the experiment on SF-295 CNS it was 34.4%; with SF-539 CNS, -54.9% (active). Further, the growth with UACC-257 melanoma is -11.4% (active).
Regarding `Cn1ncc2c(Nc3ccc(Br)cc3)nc(Nc3ccc(Br)cc3)nc21`, the growth in the experiment with NCI-H23 lung is 27.5%; in the experiment with NCI-H226 lung it was 62.1%; in the experiment with NCI-H322M lung it was 73%; in the experiment on HOP-62 NSCLC, 23.8%; in the experiment with NCI-H460 lung, 8.2% (active); in the experiment on HOP-92 NSCLC, 7.66% (active). The growth in the experiment on NCI-H522 lung was 44.8%; with A549/ATCC NSCLC, 48.1%; with 786-0 renal it was -38.9% (active); with COLO 205 colon, 64%; in the experiment with DU-145 prostate it was 68.3%; with K-562 leukemia it was 11.4%. Also, the growth is 55.4% in the experiment with MALME-3M melanoma; 17.7% in the experiment with MDA-MB-231 breast; 64.1% in the experiment on RXF 393 renal; 57.6% in the experiment on SF-268 CNS; 40.2% in the experiment with SF-295 CNS; 64.9% with SF-539 CNS. In addition, in the experiment on UACC-257 melanoma, the growth was 82.6%.
Take `O=c1[nH]c(=O)n(C2CC(O)C(CO)O2)cc1CO` (configuration not stated): the growth in the experiment on NCI-H23 lung was 41.6%; with NCI-H226 lung, 98.2%; with NCI-H322M lung, 102%; in the experiment on HOP-62 NSCLC, 32.8%; in the experiment with NCI-H460 lung, 65.9%; in the experiment with HOP-92 NSCLC it was 105%. Also, the growth with NCI-H522 lung is 101%; with A549/ATCC NSCLC, 86.5%; in the experiment with 786-0 renal, -18.5% (active); with COLO 205 colon it was 120%; with DU-145 prostate it was 111%; in the experiment on K-562 leukemia, 82.3%. For the same compound, the growth in the experiment on MALME-3M melanoma is 90.1%; with MDA-MB-231 breast, 102%; in the experiment on RXF 393 renal, 99.5%; in the experiment with SF-268 CNS, 99.8%; in the experiment on SF-295 CNS, 110%; in the experiment with SF-539 CNS, 95.7%. In addition, in the experiment with UACC-257 melanoma, the growth is 103%.
Turning to `O=C(/C=C/c1ccccc1)c1ccc2ccccc2c1`, the growth in the experiment with NCI-H23 lung was 92.1%; with NCI-H226 lung, 98.5%; in the experiment with NCI-H322M lung it was 99.8%; with HOP-62 NSCLC, 96.5%; in the experiment on NCI-H460 lung, 110%; in the experiment on HOP-92 NSCLC it was 94.6%. In addition, the growth was -3.88% (active) in the experiment with NCI-H522 lung; 96.3% in the experiment with A549/ATCC NSCLC; 90.8% in the experiment on 786-0 renal; 38.3% in the experiment with COLO 205 colon; 105% with DU-145 prostate; 56.9% with K-562 leukemia. Besides, the growth is 95.9% in the experiment on MALME-3M melanoma; 94.3% in the experiment with MDA-MB-231 breast; 96.5% with RXF 393 renal; 94.8% with SF-268 CNS; 107% in the experiment on SF-295 CNS; 99.2% with SF-539 CNS. Also, the growth in the experiment with UACC-257 melanoma is 87.9%.
Turning to `COc1cc(/C=C/C(=O)c2ccc(Nc3nc(Nc4ccccc4)nc(Nc4ccc(Cl)cc4)n3)cc2)cc(OC)c1OC`, the growth was 15.5% in the experiment with NCI-H23 lung; 39.2% in the experiment with NCI-H226 lung; 73.3% in the experiment on NCI-H322M lung; 52.7% in the experiment on HOP-62 NSCLC; 50.5% with NCI-H460 lung; 1.92% (active) with HOP-92 NSCLC. Besides, the growth was 77.3% in the experiment on NCI-H522 lung; 84.5% with A549/ATCC NSCLC; -25.4% (active) with 786-0 renal; 94.8% with COLO 205 colon; 77% in the experiment with DU-145 prostate; 28.9% in the experiment on K-562 leukemia. Also, the growth with MALME-3M melanoma was 44.3%; in the experiment with MDA-MB-231 breast, 58.1%; with RXF 393 renal it was 58.5%; in the experiment with SF-268 CNS, 73.2%; in the experiment with SF-295 CNS it was 64.3%; with SF-539 CNS, 72.8%. Further, the growth in the experiment with UACC-257 melanoma is 87.1%.
For the compound `CO[C@H]1/C=C/O[C@@]2(C)Oc3c(C)c(O)c4c(c3C2=O)C(=O)C(/C=N/N(c2ccccc2)c2ccccc2)=C(NC(=O)/C(C)=C\C=C\[C@H](C)[C@H](O)[C@@H](C)[C@@H](O)[C@@H](C)[C@H](OC(C)=O)[C@@H]1C)C4=O`, the growth with NCI-H23 lung was 5.83% (active); in the experiment on NCI-H226 lung, 18.4%; in the experiment on NCI-H322M lung, 22.2%; in the experiment with HOP-62 NSCLC, -76.7% (active); with NCI-H460 lung it was -50.7% (active); in the experiment on HOP-92 NSCLC, -48.6% (active). Besides, the growth was -24% (active) in the experiment on NCI-H522 lung; 3.7% (active) in the experiment on A549/ATCC NSCLC; 3.91% (active) with 786-0 renal; -60.3% (active) in the experiment with COLO 205 colon; 12.9% in the experiment on DU-145 prostate; 7.47% (active) with K-562 leukemia. In addition, the growth in the experiment with MALME-3M melanoma is -43.9% (active); with MDA-MB-231 breast it was -40.1% (active); in the experiment on RXF 393 renal, -61.9% (active); in the experiment on SF-268 CNS, 14.9%; in the experiment on SF-295 CNS, -72.3% (active); in the experiment with SF-539 CNS it was -69.8% (active). In addition, the growth with UACC-257 melanoma was -22.5% (active).
